Granule exo inh – lytic granule exocytosis inhibition | TALL-104 LAMP-1 surface exposure, flow cytometry; cells stimulated with thapsigargin and PMA | inhibition, % at 10 µM | 360,000 compounds, 0.66% hits | AID 651702;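 active = inhibition above about 55%, limit read from the data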
B2AR ag – activates human beta-2 adrenergic receptor causing internalization. P07550. Am2.2-beta2AR cells, FAP receptor internalization, flow cytometry. response, % (no concentration beside the values). 340,000 compounds, 0.43% hits. AID 504454;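 active = response above a set limit, near 3 SD of response in nonfluorescent compounds, cut at about 42% in these data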
NTR1 ag – activates human neurotensin receptor 1 | NTR1-U2OS beta-arrestin-GFP spot imaging, agonist mode | activation, % at 20 µM | 330,000 compounds, 0.17% hits;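 active = activation at or above 40% of the spot to cytoplasm intensity ratio, with at least 20 cells analyzed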;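 also: 0% = DMSO without peptide and 100% = 100 nM NTR1 peptide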
Target sequence (P30989 whole entry, looked up): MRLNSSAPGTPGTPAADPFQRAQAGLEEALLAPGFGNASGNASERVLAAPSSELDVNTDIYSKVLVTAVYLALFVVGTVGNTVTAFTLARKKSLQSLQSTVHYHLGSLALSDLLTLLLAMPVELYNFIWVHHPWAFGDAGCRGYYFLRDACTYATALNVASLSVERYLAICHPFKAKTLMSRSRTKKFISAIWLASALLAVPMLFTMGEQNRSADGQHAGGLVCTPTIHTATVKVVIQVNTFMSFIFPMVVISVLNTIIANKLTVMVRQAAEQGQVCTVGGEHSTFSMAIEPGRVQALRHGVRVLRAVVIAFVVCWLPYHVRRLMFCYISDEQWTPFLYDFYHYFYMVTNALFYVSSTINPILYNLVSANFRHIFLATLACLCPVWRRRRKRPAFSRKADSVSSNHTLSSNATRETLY
m5-HT2A agonist – mouse HTR2A agonism via beta-arrestin recruitment. AID 624169. activation, % at 7.6 µM. 360,000 compounds, 0.66% hits. P35363. CHO-K1 mHTR2A beta-arrestin complementation, luminescence; percent of 30 µM serotonin response;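 active = activation above a run cutoff, the mean activation of all tested compounds plus 3 SD, cut at about 14% in these data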;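 also: 0% = plate median of compound wells and 100% = 30 µM serotonin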
ABHD5 PLIN5 PPI – inhibitors of human ABHD5-perilipin-5 interaction. Q00G26+Q8WTS1. Split G. princeps luciferase complementation, luminescence, 4 h. inhibition, % at 4 µM. 360,000 compounds, 0.78% hits. AID 602281;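 active = inhibition above the mean inhibition across every tested compound plus 3 SD, cut at about 22% in these data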;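 also: 0% = DMSO only wells and the 100% control is not disclosed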
OPRM1 ag – counter-screen for mouse HTR2A agonists: human mu opioid receptor agonists | 2,300 compounds, 5.3% hits | U2OS OPRM1 beta-arrestin PathHunter, luminescence; DMSO 0%, DAMGO 9.3 µM 100% | activation, % at 9.3 µM | shares compounds with m5-HT2A agonist;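 active = mean activation above the mean of DMSO-only wells plus 3 SD, cut at about 0.5% in these data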
m5-HT2A ag conf – mouse HTR2A agonism confirmed; 2,300 compounds, 19% hits; activation, % at 7.6 µM; shares compounds with m5-HT2A agonist; AID 624381; CHO-K1 PathHunter beta-arrestin recruitment, luminescence; DMSO 0%, 30 µM serotonin 100%;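 active = mean activation across triplicates above the hit threshold derived in the original primary screen, cut at about 15% in these data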
Starred values were filed as active, the others as inactive; . = not tested or not shown. Sampled rows, rich in hits. Any-hit rate of the full collection: about 2.3%.

SMILES | Granule exo inh | B2AR ag | NTR1 ag | m5-HT2A agonist | ABHD5 PLIN5 PPI | OPRM1 ag | m5-HT2A ag conf
COc1ccc(NC(=O)CSc2nc3ccccc3c(=O)n2CCCN2CCCCC2)c(OC)c1 | 3.0 | 13.6 | -1.9 | 41.8* | -0.7 | -0.3 | 17.8*
Cc1ccc(OCCC(=O)OCC(=O)Nc2ccccc2)cc1 | 0.3 | 7.9 | 0.3 | 17.3* | 14.7 | -0.6 | -4.7
c1ccc(N2CCN(c3nnc(Cc4cccnc4)c4ccccc34)CC2)nc1 | -1.7 | 5.9 | 0.7 | 17.2* | 9.1 | -0.5 | 3.4
FC(F)(F)c1ccccc1NC(=S)NC1CCN(Cc2ccccc2)CC1 | 28.4 | 0.3 | 1.6 | 16.9* | -1.3 | -0.7 | -4.6
Cc1nc(C)c(C(=O)OCC(=O)Nc2cccc(C)c2C)s1 | 3.3 | 2.3 | 0.6 | 2.4 | 10.3 | . | .
CCCN1C[C@H](CSC)C[C@@H]2c3cccc4[nH]cc(c34)C[C@H]21 | 6.6 | 4.9 | 3.3 | 113.3* | 0.1 | -0.4 | 160.2*
O=C(NCc1n[nH]c(=O)c2ccccc12)C1CC(=O)N(c2ccccc2)C1 (configuration not stated) | 0.0 | -6.5 | 0.3 | -0.9 | -7.1 | . | .
CC[C@@H]1C=C(C(=O)O)[C@H](c2ccc(Cl)cc2)N1S(=O)(=O)c1ccc(C)cc1 | -3.2 | 4.5 | 1.5 | 16.6* | 2.3 | -0.6 | -0.6
O=C(CCCC(=O)c1ccc(O)cc1)c1ccc(O)cc1 | -1.9 | -9.4 | -1.1 | 1.5 | 0.6 | . | .
O=C(/C(=C/c1ccncc1)n1ccnc1)c1ccc(Cl)cc1Cl | . | 8.9 | . | . | . | . | .
Nc1nonc1-n1nnc(C(=O)N/N=C/c2cccnc2)c1CSc1ccccc1 | 5.1 | 3.2 | 1.2 | -1.5 | 4.1 | . | .
CNC[C@H](O)c1ccc(O)c(O)c1 | -6.7 | . | 9.9 | 50.2* | -21.8 | -0.1 | 164.7*
CCCC[C@@H]1C=C(C(=O)O)[C@H](c2ccc3c(c2)OCO3)N1S(=O)(=O)c1ccc(C)cc1 | 0.1 | 15.8 | 5.8 | 15.8* | -5.7 | 1.3* | 6.3
Cc1ccccc1S(=O)(=O)N(C)C[C@@H]1OCc2ccccc2-c2c(n(C)c3ccccc23)C(=O)N([C@H](C)CO)C[C@@H]1C | -2.9 | . | . | 56.3* | 11.6 | -0.3 | 3.6
Fc1ccc(C(CNC(=S)NC2CCCCC2)N2CCOCC2)cc1 (configuration not stated) | 0.6 | 4.7 | 1.3 | 4.7 | -4.6 | . | .
COC(=O)[C@H](CCSC)NC(=O)Cn1cnc2c(OCc3ccccc3)ncnc21 | -2.3 | 2.4 | -1.7 | 3.2 | 4.7 | . | .
O=C(C1CCN(CCCc2ccccc2)CC1)N1CCCCC1 | -3.2 | -4.6 | 0.8 | 19.5* | -3.7 | -0.7 | 45.4*
CCOc1ccc(N(CC(=O)NC2CCCC2)S(=O)(=O)c2c(C)[nH]c(=O)[nH]c2=O)cc1 | 4.4 | -3.8 | 4.8 | -2.7 | -2.3 | . | .
C#CCOCCOCCOCCNc1nc(N2CCOCC2)nc(N2CCN(C(=O)CCCCCCCCCCNC(=O)[C@@H](CCC(=O)O)n3cc(CCCCCN)nn3)CC2)n1 | -1.2 | -1.6 | 4.9 | 15.4* | 7.2 | -0.7 | -2.0
O=C(COC(=O)COc1cccc(Br)c1)Nc1c(Cl)cccc1Cl | -2.7 | 0.0 | 1.0 | 3.9 | -1.2 | . | .
O=[N+]([O-])c1cc2ncccc2c2ncccc12 | 3.5 | . | . | 14.6* | -7.4 | 0.1 | -4.4
O=S(=O)(Oc1ccccc1)c1ccc(Cl)c(Cl)c1 | -4.7 | -0.5 | . | 8.5 | 4.6 | . | .
Cc1ccc(S(=O)(=O)N2CCCCC2)cc1NS(=O)(=O)c1ccc(Cl)c(C(=O)O)c1 | 0.4 | -0.3 | 0.6 | 17.3* | -1.6 | -0.5 | 1.1
CN(C)c1ccc(S(=O)(=O)N2CCCCC2)cc1NC(=O)CCNC(=O)c1ccco1 | -14.2 | -4.2 | 0.0 | 0.0 | -3.0 | . | .
CSc1nc(C)c(C(=O)Nc2ccccc2)c(-c2ccco2)c1C#N | -0.7 | -1.2 | 3.9 | 16.1* | -4.0 | -0.5 | -3.1
SMILES | Granule exo inh | B2AR ag | NTR1 ag | m5-HT2A agonist | ABHD5 PLIN5 PPI | OPRM1 ag | m5-HT2A ag conf
O=C(NCCc1ccc(Cl)cc1)C1CCN(S(=O)(=O)N2CCCC2)CC1 | 0.6 | -4.5 | 1.2 | 3.0 | 5.8 | . | .
COc1ccc(N2CC(C(=O)Nc3ccc(S(=O)(=O)N4CCCC4)cc3)CC2=O)cc1 (configuration not stated) | -13.5 | 5.2 | -0.9 | 14.6* | 8.1 | -0.6 | -5.3
CCOc1cccc2sc(N(CCCN(C)C)C(=O)c3ccc(S(=O)(=O)N4CCc5ccccc5C4)cc3)nc12 | 38.0 | 15.0 | 2.7 | -7.4 | 18.6 | . | .
CCN(C[C@H]1N[C@@](C)(C(=O)OC)[C@H]2C(=O)N(C)C(=O)[C@@H]12)C(=O)Nc1ccc(Cl)cc1 | -2.7 | -0.9 | -0.1 | 37.0* | 1.3 | -0.1 | -0.6
NS(=O)(=O)c1ccc(NC(=S)N2CCN(c3ccc(Cl)c(Cl)c3)CC2)cc1 | -2.0 | -1.3 | 10.6 | 35.5* | -3.7 | -0.2 | 10.1
CCOC(=O)c1[nH]c(C)c(C(=O)OCC(=O)N(Cc2ccccc2)C(C)C)c1C | -1.3 | 3.7 | 5.5 | 19.6* | -8.7 | -0.6 | -0.6
COc1cc2c(cc1OC)C(c1ccc(-c3ccc(Cl)cc3Cl)o1)=NCC2 | 35.0 | 16.5 | 9.1 | -5.0 | 4.8 | . | .
CCN1C(=O)[C@@H]2[C@@H]3CN(S(=O)(=O)c4ccc(C)cc4)[C@@H](c4ccccc4F)[C@@H]3C(=O)C[C@@H]2C1=O | -0.6 | . | . | 15.1* | -2.2 | -0.1 | 1.5
Cc1ccc(C)c(CNS(=O)(=O)c2c(C(=O)N3CCCC3)c(C)n(C)c2C)c1 | 1.7 | -0.4 | 1.9 | -4.4 | 10.1 | . | .
CCN(CC)C(=O)Cn1cc(C(=O)C(=O)N2CCN(C)CC2)c2ccccc21 | 1.0 | 8.0 | -0.3 | 16.4* | 5.9 | -0.7 | 0.3
CN(C)CCCn1c(NC(=O)C2CCCCC2)nc2ccccc21 | -2.4 | -3.0 | -0.7 | 20.2* | -0.6 | -0.6 | 4.3
CC(C)n1cc(C#N)c(N)n1 | 0.2 | 3.6 | . | 2.6 | 4.7 | . | .
Nc1nnnn1/N=C/c1cc(Br)ccc1O | 27.7 | -1.0 | 0.3 | -8.7 | -4.3 | . | .
Cc1noc(C)c1S(=O)(=O)N1CCC(C(=O)N2CCC(N3CCCCC3)CC2)CC1 | 5.1 | 7.9 | 4.9 | 34.5* | 0.1 | -0.5 | -4.1
COc1ccc(S(=O)(=O)N2CCOC2CNC(=O)C(=O)NCCc2ccccc2)cc1C (configuration not stated) | -2.6 | -6.1 | -0.2 | 16.2* | 6.8 | -0.5 | -4.9
COc1ccc(-c2csc(NC(=O)c3ccccc3NS(=O)(=O)c3ccc(F)c(F)c3)n2)cc1 | 28.3 | 23.9 | 15.0 | 17.9* | -12.4 | 0.0 | 24.1*
COC(=O)NCCc1cc(OC)c(OC)cc1S(=O)(=O)N1CC(=O)Nc2ccccc21 | -18.1 | -2.6 | 0.2 | 15.1* | 4.7 | -0.5 | -0.8
N#Cc1c(N)nc(SCc2ccccc2)c(C#N)c1-c1ccco1 | 26.6 | -2.0 | 8.7 | 15.2* | 7.1 | 0.3 | -3.0

Source: PubChem (several laboratories)
